Bioassay records (PubChem BioAssay)
Shown are actives, neighbours in structure and some others; about 0.9% of the full set was active somewhere.
PPARg SRC-2 ag: agonists of PPARg-SRC-2 recruitment, primary screen, biochemical, HTS. PPARgamma LBD-SRC-2 recruitment. activation, % at 8 µM. actives 0.34% (n = 200,000); in the data active = activation above about 22%;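 note: 0% = vehicle and 100% = reference agonist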
Target sequence (P37231 whole entry, looked up, the tested form may be a part): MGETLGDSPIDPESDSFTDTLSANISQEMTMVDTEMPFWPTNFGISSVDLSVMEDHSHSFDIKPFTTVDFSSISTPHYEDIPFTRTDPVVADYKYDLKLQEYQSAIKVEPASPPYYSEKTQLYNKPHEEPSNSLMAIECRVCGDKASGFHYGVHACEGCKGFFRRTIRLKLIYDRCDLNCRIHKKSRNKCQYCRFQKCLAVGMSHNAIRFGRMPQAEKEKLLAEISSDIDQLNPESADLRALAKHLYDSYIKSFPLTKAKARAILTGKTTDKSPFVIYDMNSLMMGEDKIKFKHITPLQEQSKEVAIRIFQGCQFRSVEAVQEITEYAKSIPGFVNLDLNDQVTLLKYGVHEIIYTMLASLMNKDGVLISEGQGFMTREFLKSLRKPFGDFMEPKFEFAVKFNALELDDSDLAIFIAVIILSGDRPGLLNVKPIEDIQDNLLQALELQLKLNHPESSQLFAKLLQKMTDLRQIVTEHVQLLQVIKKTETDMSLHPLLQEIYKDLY
SRC1 TRFRET art: TR-FRET detection interference compounds, primary screen, artefact control for PPARgamma SRC-1 recruitment agonists, biochemical, TR-FRET emission ratio. TR-FRET detection artefact counter-screen; active compounds read high. actives 0.34% (n = 99,000). TR-FRET ratio at 8 µM; in the data active = TR-FRET ratio above about 2300
PPARg SRC-1 ag: PPARgamma agonists recruiting SRC-1 coactivator, primary screen, biochemical | Peroxisome proliferator-activated receptor gamma (Homo sapiens), P37231 | PPARgamma-SRC-1 coactivator recruitment biochemical assay | activation, % at 8 µM | actives 0.41% (n = 200,000); in the data active = activation above about 19%;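 note: 0% = DMSO and 100% = reference agonist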
SRC3 TRFRET art: TR-FRET detection interference compounds, artefact control for PPARgamma SRC-3 recruitment agonists, biochemical, TR-FRET ratio | TR-FRET artefact counter-screen, PPARgamma/SRC-3 format; active compounds read high | TR-FRET ratio at 8 µM | actives 0.39% (n = 99,000)
PPARg SRC-3 ag: PPARgamma agonists recruiting SRC-3 coactivator, primary screen, biochemical; biochemical PPARgamma/SRC-3 coactivator recruitment assay; Peroxisome proliferator-activated receptor gamma (Homo sapiens), P37231; actives 0.26% (n = 200,000); activation, % at 8 µM; in the data active = activation above about 23%;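 note: 0% = DMSO and 100% = reference agonist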
SRC2 TRFRET art: TR-FRET signal artefacts, primary screen, artefact control for PPARgamma SRC-2 agonist project, biochemical; TR-FRET artefact counter-screen; active compounds read high; TR-FRET ratio at 8 µM; actives 0.4% (n = 200,000)
* marks the source's active call; other numbers are inactive results; . = no result given. Cut-off read from the data, not from the text of the source, unless noted: active = TR-FRET ratio above about 2000; inactive = the rest.

SMILES | PPARg SRC-2 ag | SRC1 TRFRET art | PPARg SRC-1 ag | SRC3 TRFRET art | PPARg SRC-3 ag | SRC2 TRFRET art
Cc1ccccc1NC(=O)/C(=C\c1cccs1)NC(=O)c1ccccc1 | 1.0 | . | -0.3 | . | 2.7 | 1552
O=C(Nc1ccc2nn(-c3ccccc3)nc2c1)c1ccc2c(c1)OCO2 | 22.4* | . | 5.8 | . | -5.6 | 1492
CCOC(=O)N1CCN(C(=O)C2CCN(CC3CCCCC3)CC2)CC1 | -1.4 | 1953 | 5.3 | 1534 | -2.0 | 1412
N/C(=N\OC(=O)COc1ccc2ccccc2c1Br)c1ccccn1 | 20.2 | 2360* | 8.1 | 2027 | 11.1 | 1993*
O=C(Nc1ccc2c(c1)OCO2)Nc1ccc(Br)cn1 | -7.8 | . | 0.5 | . | 1.5 | 1409
CCn1cc(/C=C/C(=O)Nc2c(C)nn(Cc3ccccc3C)c2C)cn1 | 5.5 | 1839 | 4.0 | 1692 | -2.4 | 1623
FC(F)(F)c1nc(=S)c2ccccc2[nH]1 | 26.6* | 2370* | 22.6* | 2198* | 21.3 | 2366*
COc1ccc(N2CSC3=C(C#N)C(c4cccs4)CC(=O)N3C2)cc1 (stereo unspecified) | 29.4* | . | 30.5* | . | 38.9* | 2277*
O=S1(=O)CC2N=C(N(Cc3ccc(F)cc3Cl)c3ccccc3F)SC2C1 (stereo unspecified) | 25.4* | 1784 | 3.1 | 1453 | -6.4 | 1811
Cc1cc(C)c(C(=O)CSc2nnc(-c3ccccc3Br)o2)cc1C | 0.3 | . | 26.9* | . | -1.2 | 1615
O=C(Nc1cccc2ccccc12)c1cn(-c2ccccc2)nc1-c1cccs1 | 7.3 | . | -0.7 | . | 5.8 | 2231*
COc1ccc(CCCc2n[nH]c(=S)o2)cc1 | -1.6 | 1887 | 6.9 | 1430 | -1.4 | 2009*
O=C(COC(=O)c1cccs1)NCCCc1ccccc1 | 2.1 | 1737 | -0.9 | 1697 | 4.0 | 1569
COc1cc(OC)cc(-c2nnc(SCC(=O)N(Cc3ccccc3)C(C)(C)C)o2)c1 | 22.5* | . | 16.9 | . | 5.0 | 1712
Cn1c(C(=O)NCCCN2CCN(c3ccccc3F)CC2)cc2c(=O)n(C)c3ccccc3c21 | -10.9 | . | -3.6 | . | -2.8 | 1516
O=C(O)CSc1c2c(nc3cc(C(=O)N4CCCC4)ccc13)CCCC2 | 8.9 | 1966 | -0.1 | 1613 | 2.4 | 1578
COc1cccc(NC(=O)CN(c2ccc3c(c2)OCO3)S(C)(=O)=O)c1 | -3.6 | 1873 | -1.6 | 1419 | 5.6 | 1541
CCCCNC(=O)c1ccc2c(SCC(=O)O)c3c(nc2c1)CCCC3 | -3.6 | 1557 | -3.6 | 1511 | -0.3 | 1528
CCOC(=O)c1c(NC(=O)CSc2nc3ccccc3s2)sc(C(C)=O)c1C | 3.1 | . | -1.6 | . | 0.2 | 2122*
COc1ccc(Cn2c(-c3ccc(C)cc3)nc3c(c(=O)c4ccccc4n3C)c2=O)cc1 | 29.1* | 2030 | 4.5 | 1508 | -0.2 | 2131*
O=C(c1cc(-c2cccs2)nc2ccccc12)N1CCN(S(=O)(=O)c2ccccc2)CC1 | 1.6 | . | -4.0 | . | -5.4 | 2313*
COc1cccc(NC(=S)NCc2ccc3c(c2)cc(C)n3C)c1 | -1.1 | 2579* | 2.6 | 2011 | -0.3 | 1922
COCC(=O)OCC(=O)c1cc(C)n(-c2ccc(Br)cc2)c1C | 8.6 | 1859 | 3.7 | 1418 | 2.7 | 1559
Nc1ccc2oc(-c3ccc4nc[nH]c4c3)nc2c1 | 0.7 | . | -4.2 | . | 3.3 | 1494
CCOC(=O)C1C(=O)C=C(c2ccc(C)cc2)CC1c1ccccc1 (stereo unspecified) | 10.7 | 2102 | 7.7 | 1705 | 0.4 | 2001*
COc1ccc(C2CC(c3cccs3)=NN2C(=O)COC(=O)C2CCCCC2)cc1OC (stereo unspecified) | 8.8 | 2074 | 3.2 | 1612 | 6.0 | 1638
O=C(Nc1ccc(N2CCCCC2)cc1)c1cncc(Br)c1 | 6.2 | . | 19.7* | . | 4.8 | 1438
COc1ccc(C2CC(c3ccc(Br)cc3)=NN2C(=O)CSC2=NCCS2)cc1 (stereo unspecified) | 8.5 | 1958 | -7.7 | 2257* | 5.1 | 1826
CCCCC(CC)c1nnc(NC(=O)c2cccs2)s1 (stereo unspecified) | 22.1* | 1873 | -1.9 | 1670 | 5.6 | 1818
COc1ccc(NC(=O)/C=C/c2cc(Br)ccc2OC)cc1 | -3.2 | . | 0.3 | . | -0.1 | 1651
